Source: PubChem BioAssay (NCATS)
Where “and” joins values, the source holds several entries; their conditions need not be identical. Equal entries are not always repeated. Inconclusive results are not listed. Calls of active or inactive are those of the source. The call rests on the fitted dose curve; in most records, active means well fitted inhibition curve with a large enough effect; inconclusive means small, poorly fitted or top-dose-only effect; inactive means flat fitted curve, though single readings scatter.

Columns and labels:
CRL-7250 = normal cell line; test: Cytotoxic Profiling of Annotated Libraries Using Quantitative High-Throughput Screening (AID 1296008); conditions: Five cell lines viability, CellTiter-Glo ATP luminescence, 48-72 h; max response: hits give low values; further: potency means the concentration at half of the fitted maximal effect
Summary of the method: (§1)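 Cells exposed to compounds for 48 or 72 hr at 37 degrees Celsius. Viability read as ATP-coupled luminescence with CellTiter-Glo after 10 min at room temperature.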

HEK293 = test: as above; conditions: Five cell lines viability, CellTiter-Glo ATP luminescence, 48-72 h; max response: hits give low values
Summary of the method: as §1

HaCat [1] = test: as above; conditions: Five cell lines viability, CellTiter-Glo ATP luminescence, 48-72 h; max response: hits give low values
Summary of the method: as §1

KB-3-1 = test: as above; conditions: Five cell lines viability, CellTiter-Glo ATP luminescence, 48-72 h; max response: hits give low values
Summary of the method: as §1

NIH3T3 = test: as above; conditions: Five cell lines viability, CellTiter-Glo ATP luminescence, 48-72 h; max response: hits give low values
Summary of the method: as §1

HACAT [2] = test: qHTS assay to identify novel small-molecules to repurpose for Merkel cell carcinoma treatment (AID 1296009); conditions: MCC and control cell lines, CellTiter-Glo viability, 72 h; at 44.8 µM (top of the series) unless noted
Summary of the method: (§2)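 Cells were incubated with compound for 72 hr at 37 degree celsius before CellTiter-Glo addition. Luminescence was normalized with no-cell wells as full cytotoxicity and DMSO as baseline.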

MCC-13 = test: as above; conditions: MCC and control cell lines, CellTiter-Glo viability, 72 h; series mostly up to 46 µM
Summary of the method: as §2

MCC-26 = test: as above; conditions: MCC and control cell lines, CellTiter-Glo viability, 72 h; series mostly up to 46 µM
Summary of the method: as §2

MKL-1 = test: as above; conditions: MCC and control cell lines, CellTiter-Glo viability, 72 h; series mostly up to 46 µM
Summary of the method: as §2

HEK293T = test: as above; conditions: MCC and control cell lines, CellTiter-Glo viability, 72 h; series mostly up to 44.8 µM
Summary of the method: as §2
Further: nearly all actives have a fitted effect of over 60% in size.
On the % scale 0 is the no-effect control and ±100 the full control effect.

CC(=O)OC(C)OC(=O)C(C)c1ccc(-c2ccccc2)c(F)c1 (stereo not given)
inactive: max response (CRL-7250) -4.19% | max response (HEK293) -11.4% | outcome (HaCat [1]) | max response (KB-3-1) 1.74% and -23.2% | outcome (NIH3T3) | outcome (HACAT [2]) | outcome (MCC-13) | outcome (MCC-26) | outcome (MKL-1)

COc1cc(C(=O)OC[C@H]2O[C@H](O[C@@]3(CO)O[C@@H](CO)[C@H](O)[C@H]3O)[C@H](O)[C@@H](O)[C@@H]2O)ccc1O
inactive: max response (CRL-7250) -10.5% | outcome (HEK293) | max response (HaCat [1]) 2.76% | max response (KB-3-1) 4.87% | max response (NIH3T3) 0.778% | Potency (HEK293T)

CC1C(=O)CC2C3C(O)CC(C(=O)O)C12CC3(C)C (stereo not given)
inactive: outcome (CRL-7250) | outcome (HEK293) | outcome (HaCat [1]) | max response (KB-3-1) 3.18% | outcome (NIH3T3) | outcome (HACAT [2]) | Potency (HEK293T)

C=CC(C)(O)CC/C=C(/C)C(=O)OC1C(OC2OCC(OC3OC(CO)C(O)C(O)C3O)C(OC3OCC(O)C(OC4OC(C)C(O)C(O)C4O)C3O)C2O)COC(OC(=O)C23CCC(C)(C)CC2C2=CCC4C5(C)CCC(OC6OC(CO)C(OC7OC(CO)C(O)C(OC8OCC(O)C(O)C8O)C7O)C(O)C6O)C(C)(C)C5CCC4(C)C2(C)CC3O)C1O (stereo not given)
inactive: outcome (CRL-7250) | outcome (HEK293) | outcome (HaCat [1]) | max response (KB-3-1) -5.7% | outcome (NIH3T3) | outcome (HACAT [2]) inactive [at 4.96 µM] | outcome (HEK293T) inactive [at 4.96 µM]

NCCOCCOCCNC(=O)Cc1ccc(Nc2nc(NCc3ccc(F)cc3)nc(NCC3CCCCC3)n2)cc1
inactive: outcome (CRL-7250) | outcome (HEK293) | outcome (HaCat [1]) | outcome (KB-3-1) | outcome (NIH3T3) | outcome (HACAT [2]) | Potency (HEK293T)

C=CCc1ccc(O[C@@H]2O[C@H](CO[C@@H]3O[C@@H](C)[C@H](O)[C@@H](O)[C@H]3O)[C@@H](O)[C@H](O)[C@H]2O)cc1
inactive: max response (CRL-7250) -0.302% | outcome (HEK293) | max response (HaCat [1]) 4.55% | max response (KB-3-1) 2.9% | outcome (NIH3T3) | Potency (HEK293T)

COc1cc(C2OCC3C(c4ccc(OC5OC(CO)C(O)C(O)C5O)c(OC)c4)OCC23)ccc1O (stereo not given)
inactive: max response (CRL-7250) -7.16% | outcome (HEK293) | max response (HaCat [1]) -4.17% | max response (KB-3-1) -0.0986% | max response (NIH3T3) -0.3% | Potency (HEK293T)

CC(C)c1nc(N(C)S(C)(=O)=O)nc(-c2ccc(F)cc2)c1/C=C/[C@@H](O)C[C@@H](O)CC(=O)O
inactive: outcome (HEK293) | outcome (HaCat [1]) | outcome (KB-3-1) | max response (NIH3T3) 0.504% | outcome (HACAT [2]) | Potency (HEK293T)
active: Potency (CRL-7250) 16.4 µM

CC[C@@H](c1ccc(F)c(F)c1)n1c(C(=O)OC)c(-c2ccno2)[nH]c1=S
inactive: max response (CRL-7250) -7.34% | outcome (HEK293) | outcome (HaCat [1]) | max response (KB-3-1) 5.04% | outcome (NIH3T3) | outcome (HACAT [2]) | Potency (HEK293T)

O=C(O)c1cnn(-c2nc3cc(OC(F)(F)F)c(Cl)cc3[nH]2)c1
inactive: max response (CRL-7250) -25.2% | outcome (HEK293) | max response (HaCat [1]) 3.71% | max response (KB-3-1) 4.77% | outcome (NIH3T3) | Potency (HEK293T)

CC(C)(O)C1=CCC23COC(C2)C(O)(C(=O)O)CCC13 (stereo not given)
inactive: outcome (CRL-7250) | outcome (HEK293) | outcome (HaCat [1]) | max response (KB-3-1) 2.8% | outcome (NIH3T3) | outcome (HACAT [2]) | Potency (HEK293T)

CC(=O)OCC1=C[C@H](O)[C@@H]2C(C(=O)O)=CO[C@@H](O[C@@H]3O[C@H](CO)[C@@H](O)[C@H](O)[C@H]3O)[C@H]12
inactive: outcome (CRL-7250) | outcome (HEK293) | outcome (HaCat [1]) | max response (KB-3-1) -1.91% | outcome (NIH3T3) | outcome (HACAT [2]) inactive [at 17.4 µM] | Potency (HEK293T)

COc1cc(/C=C/c2cc(O)cc(O[C@@H]3O[C@H](CO)[C@@H](O)[C@H](O)[C@H]3O)c2)ccc1O
inactive: max response (CRL-7250) 2.61% | outcome (HEK293) | outcome (HaCat [1]) | max response (KB-3-1) 4.08% | outcome (NIH3T3) | outcome (HACAT [2]) inactive [at 17.4 µM] | Potency (HEK293T)

CCOc1ccc(C(Nc2ccccn2)c2ccc3ccc(C)nc3c2O)cc1C (stereo not given)
inactive: outcome (CRL-7250) | outcome (HEK293) | outcome (HaCat [1]) | max response (KB-3-1) -0.87% | max response (NIH3T3) -16.7% | outcome (HACAT [2]) | Potency (HEK293T)

C[C@@H]1O[C@@H](O[C@H]2[C@H](O[C@H]3[C@H](O[C@H]4CC[C@@]5(C=O)C(CC[C@]6(C)C5CC=C5C7CC(C)(C)C[C@@H](O)[C@]7(C)CC[C@]56C)C4(C)C)O[C@H](C(=O)O)[C@@H](O)[C@@H]3O)OC[C@@H](O)[C@@H]2O)[C@H](O)[C@H](O)[C@H]1O (stereo not given in full)
inactive: outcome (CRL-7250) | outcome (HEK293) | max response (HaCat [1]) -16.7% | max response (KB-3-1) 7.57% | outcome (NIH3T3) | outcome (HEK293T) inactive [at 9.27 µM]

CC(/C=C/C1(O)C2(C)COC1(C)CC(=O)C2)O[C@@H]1O[C@H](CO)[C@@H](O)[C@H](O)[C@H]1O (stereo not given in full)
inactive: max response (CRL-7250) -2.92% | outcome (HEK293) | max response (HaCat [1]) 3.45% | outcome (KB-3-1) | max response (NIH3T3) 3.43% | Potency (HEK293T)

C=CCc1ccc(O[C@@H]2O[C@H](CO[C@@H]3O[C@H](CO)[C@@H](O)[C@H](O)[C@H]3O)[C@@H](O)[C@H](O)[C@H]2O)c(O)c1
inactive: max response (CRL-7250) -24.9% | outcome (HEK293) | max response (HaCat [1]) -10.9% | max response (KB-3-1) -2.46% | outcome (NIH3T3) | Potency (HEK293T)

C=C1C(O[C@@H]2O[C@H](CO)[C@@H](O)[C@H](O)[C@@H]2O)CC2C(C)(C)C(O)CCC2(C)C1CC/C(C)=C\CO (stereo not given in full)
inactive: max response (CRL-7250) -10.8% | outcome (HEK293) | max response (HaCat [1]) -5.23% | outcome (KB-3-1) | max response (NIH3T3) -3.89% | Potency (HEK293T)

CC(=O)OC1C=C(C(=O)O)C2(CO)CCC(C)C(C)(CCc3ccoc3)C2C1 (stereo not given)
inactive: max response (CRL-7250) -9.02% | outcome (HEK293) | outcome (HaCat [1]) | outcome (KB-3-1) | outcome (NIH3T3) | outcome (HACAT [2]) inactive [at 17.4 µM] | Potency (HEK293T)

O=C(c1ccc(NS(=O)(=O)c2cccc3cccnc23)cc1)N1CCN(CC2CC2)CC1
inactive: max response (CRL-7250) -4.28% | outcome (HEK293) | outcome (HaCat [1]) | max response (KB-3-1) -0.69% | max response (NIH3T3) 0.212% | outcome (HACAT [2]) | Potency (HEK293T)

CC(C)C1=CC2=CCC3[C@](C)(CCC[C@@]3(C)C(=O)O)C2CC1O (stereo not given in full)
inactive: max response (CRL-7250) -2.15% | outcome (HEK293) | outcome (HaCat [1]) | outcome (KB-3-1) | outcome (NIH3T3) | outcome (HACAT [2]) | Potency (HEK293T)

CN1C(=O)c2ccccc2-n2c(nc3ccccc3c2=O)/C1=C/c1ccccc1
inactive: outcome (CRL-7250) | outcome (HEK293) | max response (HaCat [1]) -6.39% | outcome (KB-3-1) | max response (NIH3T3) 3.9% | Potency (HEK293T)

CC1CCC2(O1)C(C)(C)CC(O[C@@H]1O[C@H](CO[C@@H]3OC[C@](O)(CO)[C@H]3O)[C@@H](O)[C@H](O)[C@H]1O)CC2(C)O (stereo not given in full)
inactive: max response (CRL-7250) -0.207% | outcome (HEK293) | outcome (HaCat [1]) | outcome (KB-3-1) | outcome (NIH3T3) | outcome (HACAT [2]) inactive [at 17.4 µM] | Potency (HEK293T)

CC(=O)OC1C(O)CC(O[C@@H]2O[C@H](CO)[C@@H](O)[C@H](O)[C@H]2O)C2CCC3C(=O)OC(c4ccoc4)CC3(C)C21 (stereo not given in full)
inactive: max response (CRL-7250) -4.25% | outcome (HEK293) | max response (HaCat [1]) -6.02% | max response (KB-3-1) 0.494% | outcome (NIH3T3) | Potency (HEK293T)
